Most compounds without a hit are left out; they make up all but 3.1% or so of the library.
PMP22 txn prim: Cell-based coincidence reporter assay to measure PMP22 gene transcription in S16 Pmp22-F2sN cells - Primary screen; actives 2% (n = 43,000); AID 1508649, 2021; Potency, µM (top dose mostly 57.5 µM), for the others: at the top dose activity change, negative = inhibition, usual class: inhibitors; S16 Pmp22-F2sN Schwann cells, FLuc/NLuc coincidence luminescence, 24 h; active means clear falling dose curves in both reporters; inconclusive means both reporters move, but less clearly or upward; inactive means either reporter flat; the % is the NLuc reporter signal
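Luminescent read-out of sequential FLuc and NLuc signals from a reporter embedded in the Pmp22 3' UTR of S16 Schwann cells, taken after 24 h compound exposure at 37C; compounds reducing both signals score as inhibitors of expression.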
SKOV3 invasion: Primary qHTS assay for Inhibitors of ovarian cancer metastasis using an organotypic tumor microenvironment (TME) model | SKOV3ip1-GFP adhesion/invasion on 3D omental model, fluorescence | Potency, µM (top dose mostly 45.8 µM), for the others: at the highest dose activity change, negative = inhibition, actives largely listed as inhibitors | actives 0.1% (n = 46,000) | AID 1963576, 2024;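 further: plate controls were DMSO wells for no effect and tomatine positive control wells for full effect; nearly all actives have a fitted effect of over 65% in size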
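Adhesion/invasion was scored as fixed GFP-labeled SKOV3ip1 cell counts (488/509 nm), normalized to DMSO and tomatine controls. Cancer cells in serum-free medium, with four compound doses (0.36-46 umol/L), sat 2 hr at RT then 16 hr at 37 C on a 48 hr fibroblast/mesothelial/ECM culture.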
mTORC1 inh: Acumen qHTS Assay for Inhibitors of the mTORC1 Signaling Pathway in MEF (Tsc2-/-, p53-/-) Cells: Sytravon; Tsc2-/- p53-/- MEF, phospho-rpS6 immunofluorescence/PI, 24 h; Potency, µM (series often up to 38.3 µM), for the others: top-dose activity change, negative = inhibition, most hits filed as inhibitors; actives 0.78% (n = 44,000);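 further: plate controls were DMSO for no effect and rapamycin for full effect; nearly all actives have a fitted effect of over 50% in size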
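Read-out: phospho-S6 Alexa-488 intensity over PI intensity per well, scored as % active cells using thresholds from rapamycin (7.5 nM) and DMSO controls. Tsc2-/-, p53-/- MEFs exposed to compound for 24 h; PI cell count recorded as viability.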
p53null 32C tox: qHTS Screen for Compounds that Selectively Target Cancer Cells with p53 Mutations: Cytotoxicity of p53 Null Cells at the Permissive Temperature; H1299-neo p53 null cells, ATP luminescence, 24 h, 32C; Potency, µM (doses to about 46.1 µM), for the others: at the highest dose activity change, negative = cytotoxicity, most hits filed as cytotoxic; actives 0.62% (n = 55,000); AID 903, 2007;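 further: 0% = DMSO only and -100% = full killing by 100 µM tamoxifen; nearly all actives have a fitted effect of over 55% in size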
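Overnight 37C seeding (600 cells/well) of H1299-neo preceded a 24 hr, 32C exposure to compounds up to 46 uM. ATP levels, read by luminescence after 20 min at RT, indicated surviving cells.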
S16 F2sN tox: Cell viability qHTS assay in S16 Pmp22-F2sN cells | S16 Pmp22-F2sN Schwann cells (luciferase reporters placed in the Pmp22 gene) viability, CellTiter-Glo, 24 h | Potency, µM (highest dose often 57.5 µM), for inactives: top-dose activity change, negative = cytotoxicity, most hits filed as cytotoxic | actives 0.48% (n = 43,000) | AID 1508642, 2021; further: nearly all actives have a fitted effect of over 65% in size
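S16 Schwann cells carrying the Pmp22-F2sN reporter, seeded in 1536-well format, were exposed to library compounds for 24 h at 37C. Viability was read as CellTiter-Glo luminescence after 15 min at room temperature.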
p53null 39C tox: qHTS Screen for Compounds that Selectively Target Cancer Cells with p53 Mutations: Cytotoxicity of p53 Null Cells at the Nonpermissive Temperature | H1299 p53-null (neo) cells, 39C, ATPlite viability, 24 h | Potency, µM (titrated, usually from 46.1 µM), for inactives: at the top dose activity, negative = cell killing, usual class: cytotoxic | actives 0.97% (n = 55,000);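 further: 0% = DMSO only and -100% = full killing by 100 µM tamoxifen; nearly all actives have a fitted effect of over 50% in size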
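Concentration-response (up to 46 uM) was run for 24 h at the nonpermissive 39C on H1299-p53A138V or H1299-neo cells. ATP content was measured with ATPlite luminescence. AC50 values were Hill-modeled after normalizing between DMSO and 100 uM tamoxifen killing.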
An asterisk follows results filed as active; i = inactive; ? = inconclusive; . = not tested or not shown. Unless noted, the call rests on the fitted dose curve; in most records, active means well fitted curve in the direction sought with a large enough effect; inconclusive means small, poorly fitted or top-dose-only effect, or another doubt; inactive means no such curve, though single readings can be large; an effect the other way counts as inactive or inconclusive. Unless noted, on the % scale 0 is the no-effect control and ±100 the full control effect; potency means the concentration at half of the fitted maximal effect.

SMILES	PMP22 txn prim	SKOV3 invasion	mTORC1 inh	p53null 32C tox	S16 F2sN tox	p53null 39C tox
CCN(CC)CCNC(=O)c1ccc(Cn2c(=O)c3cccn3c3cccnc32)cc1	-25%	-5%	3.3µM*	2%	1%	-23%
CC[C@H]1OC(=O)[C@H](C)[C@@H](O[C@H]2C[C@@](C)(OC)[C@@H](O)[C@H](C)O2)[C@H](C)[C@@H](O[C@@H]2O[C@H](C)C[C@H](N(C)C)[C@@H]2O)[C@](C)(OC)C[C@@H](C)C(=O)[C@H](C)[C@@H](O)[C@]1(C)O	.	-2%	.	.	.	.
CCc1cccc(NC(=O)Cn2c(=O)n(CC(=O)NCCc3ccccc3)c(=O)c3ccccc32)c1	?	0%	4%	13µM*	-5%	13µM*
Cc1ccc(Cn2c(=O)n(Cc3ccccc3)c(=O)c3c(C)c(C)sc32)cc1	-6%	i	3%	1%	-8%	18%
CC(C)Cn1c(-c2cccc(Br)c2)nc2ccccc21	?	0%	0%	16%	-16%	-3%
NC(=NCCCCCCN=C(N)N=C(N)Nc1ccc(Cl)cc1)N=C(N)Nc1ccc(Cl)cc1	.	-9%	.	.	.	.
Cc1n[nH]c(C)c1Cc1sc2c(c1C(=O)N1C[C@H](O)CO1)c(=O)n(C)c(=O)n2CC(C)C	.	0%	.	.	.	.
CCN(C(=O)Cn1c(=O)n(Cc2ccc3c(c2)OCO3)c(=O)c2ccc(C(=O)NC3CCCCC3)cc21)c1cccc(C)c1	-2%	-1%	2%	12%	1%	9%
COc1cc(CCc2cc(NC(=O)c3ccc(N4C[C@@H](C)N[C@@H](C)C4)cc3)n[nH]2)cc(OC)c1	.	-14%	.	.	.	.
CCCN(CCC)CCNC(=O)C1CCN(c2nc3ccc(CC)cc3s2)CC1	?	?	16µM*	?	?	?
O=S(=O)(c1cccc(C(F)(F)F)c1)n1c(/C=C/c2ccccc2)nc2ccccc21	?	-16%	-1%	16µM*	?	?
C/C(=N\Nc1nc2ccccc2[nH]1)c1cc2ccccc2o1	.	.	.	10µM*	.	?
CN1C(=O)c2ccccc2Sc2ccc(NC(=O)c3ccc(C(F)(F)F)cc3)cc21	11µM*	-9%	0%	15%	-11%	4%
Cc1c(C(=O)N(C)C)sc2c1c(=O)n(-c1ccc(F)cc1)c(=O)n2Cc1cc(=O)n2ccccc2n1	11%	2%	-9%	-3%	0%	-6%
Cc1oc(-c2cccc(Cl)c2)nc1CN1CCC(C(=O)NCCCN2CCN(c3ccccc3F)CC2)CC1	7.9µM*	0%	-17%	-2%	?	4%
N#Cc1c(C(F)(F)F)cc(-c2cccs2)nc1SCC(=O)Nc1cccc(Br)c1	-1%	0%	12µM*	-9%	1%	?
COc1ccc(Cn2c(SCC(=O)NCc3ccccc3)nc3ccccc32)cc1	?	-7%	7%	20%	?	34%
CCOC(=O)N1CCN(Cc2nc3cc(NC(=O)CC(C)C)ccc3n2C(C)C)CC1	?	-1%	?	7%	-18%	?
Cc1[nH]c(C=C2C(=O)Nc3ccccc32)c(C)c1CCC(=O)O	.	-24%	.	.	.	.
COc1cc(NC(=O)c2cc(-c3ccccc3O)no2)cc(OC)c1OC	?	-37%	9%	-7%	?	?
COc1ccc(CNCCC(c2ccc3c(c2)OCO3)c2ccccc2OC)cc1 (stereo unspecified)	?	?	?	4%	?	13µM*
CCn1c(=O)cc(SCC(=O)Nc2ccc(C)c(F)c2)c2ccccc21	-8%	1%	7%	6%	0%	-13%
COc1ccc(C2=NC(C)(C)N(CC(=O)Nc3cc(OC)cc(OC)c3)C2=O)cc1	-11%	-5%	-10%	5%	1%	-5%
N#Cc1nc(-c2ccc(COc3ccccc3)o2)oc1NCc1ccccc1	-5%	5%	-14%	-7%	2%	?
C=CC(=O)Nc1cc(NC(=O)c2ccc(C)c(NC(=O)c3ccno3)c2)cc(C(F)(F)F)c1	.	-11%	.	.	.	.
SMILES	PMP22 txn prim	SKOV3 invasion	mTORC1 inh	p53null 32C tox	S16 F2sN tox	p53null 39C tox
Cc1ccccc1Nc1c(-c2ccc(N3CCOCC3)cc2)nc2ccc(Br)cn12	-22%	-15%	3%	?	0%	10µM*
CCOC(=O)c1cccc(NS(=O)(=O)c2ccc(-c3cnc(C4CC4)o3)cc2)c1	11µM*	i	-18%	-6%	?	1%
COc1cc(Cl)c(NS(=O)(=O)c2ccc(-c3cnc(C4CC4)o3)cc2)c(OC)c1	3µM*	6%	-29%	-5%	1.3µM*	?
COc1cc(C(=O)N(CCCN(C)C)c2nc3c(OC)cccc3s2)cc(OC)c1OC	?	0%	18µM*	1%	-1%	-19%
CCCCN1C(=O)C(O)(CC(=O)c2ccc(CC)cc2)c2cc(Br)ccc21 (stereo unspecified)	?	-1%	16µM*	65%	?	?
CC(C)Cn1c(/C=C/c2ccccc2)nc2ccccc21	.	.	.	.	.	-7%
CCc1ccc(NC(=O)c2cc3ccccn3n2)cc1	3%	i	-12%	10µM*	-18%	7.9µM*
CCOc1ccc(NC(=O)CSc2oc(-c3cccs3)nc2S(=O)(=O)c2ccc(Cl)cc2)cc1	?	-7%	-2%	-10%	?	?
COc1ccc(-c2nc(CN3CCC(C(=O)NCCCN4CCN(c5ccccc5F)CC4)CC3)c(C)o2)cc1OC	?	7.1µM*	15µM*	-18%	?	-30%
CC(C)Sc1ncc(Cl)c(C(=O)Nc2ccc(S(=O)(=O)N(C)c3ccccc3)cc2)n1	?	5%	-10%	1%	-22%	-10%
CC(C)Cc1nn2cc(-c3cccc(Br)c3)nc2s1	?	36%	-6%	13µM*	-4%	16µM*
